SMILES strings stand for the structures. Results filed as inconclusive are left out. Active and inactive are the calls of the source. Unless noted, calls come from the whole dose curve; as a rule, active = well fitted curve in the direction sought with a large enough effect; inconclusive = small, poorly fitted or top-dose-only effect, or another doubt; inactive = no such curve, though single readings can be large; an effect the other way counts as inactive or inconclusive.

The target of test [1] is Luciferin 4-monooxygenase (Photinus pyralis) (UniProt P08659). Description: Biochemical firefly luciferase enzyme assay for NPC (AID 624030).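 Note: purified P. pyralis luciferase at 10 nM with luciferin and ATP substrate; 0% = DMSO and -100% = full luciferase inhibition by PTC124 control; nearly all actives have a fitted effect of over 70% in size.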 In outline:
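Direct inhibition of firefly luciferase enzyme (10 nM final, 50 mM Tris Acetate) assessed by luminescence within 5 minutes. Percent activity scaled between DMSO and PTC124 positive control, with concentration-effect curves classified by fit quality and response.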

Test [2] in a line: Cytotoxicity counterscreen for NFkB agonists and antagonists (AID 624476). Note: % is set by controls: 0 for no effect and ±100 for the full control effect.
Test [3] is described as follows: qHTS Assay for Identification of Small Molecule Agonists for NFkB Signaling Pathway. (AID 624478).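 Note: compounds tested together with TNF alpha at its EC50 of 10 pM; 0% is about no effect.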 In outline:
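Activators were sought in reporter cells stimulated at the TNF alpha EC50 (10 pM final). Compound and cytokine were co-incubated 5 hours at 37 C before beta-lactamase substrate detection by dual-emission fluorescence.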

A short description of test [4]: qHTS Assay for Identification of Small Molecule Antagonists for NFkB Signaling Pathway. (AID 624479; calls by dose curve;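 note: pathway stimulated with TNF alpha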; note: potency is the fitted concentration of half-maximal effect).
A short description of test [5]: Cell Proliferation Assay against the TMD8 Cell Line (AID 651645).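 Note: cells exposed to compound for 48 h before reading.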 The settings on record: TMD8 DLBCL cell line proliferation/viability; at 46.1 µM (top of the series) unless noted. In a few lines:
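TMD8 ABC DLBCL cells, 500 per well in phenol red-free RPMI with 5% FBS, were treated with compound by pin transfer and incubated 48 hours at 37C, 5% CO2. Viability was read by CellTiter-Glo luminescence, normalised to DMSO (100%) and 9.2 uM bortezomib (0%).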

A short description of test [6]: Cell Proliferation Assay against the HBL1 Cell Line (AID 651646).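 Note: cells exposed to compound for 48 h before reading.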 The following applies: HBL1 DLBCL cells; at 46.1 µM (top of the series) unless noted. In outline:
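CellTiter-Glo luminescence after 48 h compound exposure at 37C gives percent activity, with DMSO as 100% and 9.2 uM bortezomib final as 0%. Cells: 500 log-phase HBL1 per well, RPMI plus 5% FBS.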

Test [7] is described as follows: Cell Proliferation Assay against the TMD8 Cell Line (Caspase readout at 16 hrs) (AID 651712). In outline: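 Caspase-Glo luminescence measured apoptosis after a 16 h, 37 C compound exposure of TMD8 cells (500 cells/well, 5% FBS RPMI). DMSO set 0% and bortezomib at 9.2 uM final set 100% activity.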
Test [8] is described as follows: S16 Schwann cell viability assay (CellTiter-Glo assay) (AID 624031).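 Note: native untransfected S16 rat Schwann cells; cellular ATP luminescence as a viability measure; plate controls were DMSO-treated cells for no effect and cell-free wells for full effect; nearly all actives have a fitted effect of over 70% in size.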 In outline:
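Following overnight culture in 10% FBS DMEM, parental S16 rat Schwann cells are dosed for 24 h at 37 °C. Viability is read as CellTiter-Glo luminescence and expressed as % activity relative to DMSO (0%) and no-cell wells.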
A general note: Cellular ATP, detected with luciferase, serves as a proxy for viable cell number.

Test [9] concerns the target Glutaminase kidney isoform, mitochondrial (Homo sapiens) (UniProt O94925). Put plainly: qHTS for Inhibitors of Glutaminase (GLS): LOPAC Validation (AID 624146).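 Note: glutamate product detected by oxidase and peroxidase coupled Amplex red fluorescence gain; % is set by controls: 0 for no effect and ±100 for the full control effect; nearly all actives have a fitted effect of over 60% in size.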 In a few lines:
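Assay buffer: 45 mM KH2PO4 pH 8.2, 0.02% Tween-20. hKGA acts on L-glutamine (1 mM solution added); product glutamate is reported by an oxidase/peroxidase Amplex Red coupling, with fluorescence taken at baseline and 30 min.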
Background: Quantitative high-throughput screening tests each substance at several concentrations.

Test [10] in a line: qHTS of Trypanosoma Brucei Inhibitors: LOPAC Validation (AID 624147). Note: 0% is about no effect. In a few lines: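 Glycolytic pyruvate kinase of T. brucei was incubated with substrate, test compound and 130 uM ADP for 45 minutes at room temperature. Luminescent Kinase-Glo Plus signal was measured after 10 minutes.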
The target of test [11] is Glucagon-like peptide 1 receptor (Homo sapiens) (UniProt P43220). Description: qHTS of GLP-1 Receptor Agonists: LOPAC Validation (AID 624148).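 Note: luminescence from a luciferase reporter switched on by cAMP; 0% is about no effect; higher luminescence signal means agonism.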 In outline:
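Agonism scored as increased luciferase luminescence driven by cAMP in HEK293 clones carrying GLP-1R. Cells settled 12 hours, received compound for 4-6 hr at 37 deg C, 5% CO2, and were read after 12 min detection reagent at RT.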

Test [12] can be described thus: qHTS of Nrf2 Activators: LOPAC Validation (AID 624149). Note: 0% is about no effect. In a few lines:
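Cells (AREc32_Fluc) are plated at 1000 per well in OPTI-MEM containing 5% FBS and left overnight. Compounds are pinned in and incubated 24 hr at 37 deg C, and firefly luciferase is detected with Steady-Glo.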

Test [13] can be described thus: HTS Assay for Allosteric Antagonists of the Human D2 Dopamine Receptor: Hit Validation in HTRF (AID 624455).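 Note: stable D1 dopamine receptor cell line scored for blocking the D1 response; % is set by controls: 0 for no effect and ±100 for the full control effect.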 In a few lines: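 Inhibition of the D1-mediated response is measured by HTRF in cells that stably express the D1 dopamine receptor. Compounds reaching this step are hits from calcium-flux antagonism testing at EC80 dopamine in inducible Hek293 Trex D2 cells.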
A general note: Time-resolved FRET reads energy transfer from a long-lived donor to a nearby acceptor.

A short description of test [14]: S16 Schwann cell PMP22 intronic element firefly luciferase assay (AID 624032).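 Note: plate controls were DMSO for no effect and PTC124 positive control mean for full effect; nearly all actives have a fitted effect of over 30% in size.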 In a few lines:
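Luciferase reporter of PMP22 intronic-element expression in stably transfected S16 rat Schwann cells, read by ONE-Glo luminescence after 24 h compound exposure at 37 C. Activity scaled between DMSO (0%) and positive-control PTC124; concentration-effect curves quality-classified.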

The nature of test [15]: S16 Schwann cell PMP22 intronic element beta-lactamase assay (AID 624044; calls by dose curve;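 note: 0% = DMSO and -100% = potassium clavulanate positive control; nearly all actives have a fitted effect of over 15% in size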). In outline:
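Beta-lactamase reporter under a PMP22 intronic regulatory element in stable S16 rat Schwann cells; 24 h compound exposure. 460 nm blue signal normalized between DMSO (0%) and potassium clavulanate, with 535 nm FRET tracking viability; curves classed by r2 and response.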

Test [16] can be described thus: Cell Proliferation Assay against the TMD8 Cell Line (Caspase readout at 8 hrs) (AID 651713).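 Note: 0% = DMSO and 100% = 9.2 µM bortezomib caspase signal.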 In outline:
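Caspase 3/7 activation in ABC DLBCL TMD8 cells is measured by luminescence after an 8 h compound exposure at 37C. Relative light units are scaled between DMSO (0%) and 9.2 uM final bortezomib (100%).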

Chain of Glutaminase kidney isoform, mitochondrial (Homo sapiens) (O94925 whole entry, looked up, canonical isoform): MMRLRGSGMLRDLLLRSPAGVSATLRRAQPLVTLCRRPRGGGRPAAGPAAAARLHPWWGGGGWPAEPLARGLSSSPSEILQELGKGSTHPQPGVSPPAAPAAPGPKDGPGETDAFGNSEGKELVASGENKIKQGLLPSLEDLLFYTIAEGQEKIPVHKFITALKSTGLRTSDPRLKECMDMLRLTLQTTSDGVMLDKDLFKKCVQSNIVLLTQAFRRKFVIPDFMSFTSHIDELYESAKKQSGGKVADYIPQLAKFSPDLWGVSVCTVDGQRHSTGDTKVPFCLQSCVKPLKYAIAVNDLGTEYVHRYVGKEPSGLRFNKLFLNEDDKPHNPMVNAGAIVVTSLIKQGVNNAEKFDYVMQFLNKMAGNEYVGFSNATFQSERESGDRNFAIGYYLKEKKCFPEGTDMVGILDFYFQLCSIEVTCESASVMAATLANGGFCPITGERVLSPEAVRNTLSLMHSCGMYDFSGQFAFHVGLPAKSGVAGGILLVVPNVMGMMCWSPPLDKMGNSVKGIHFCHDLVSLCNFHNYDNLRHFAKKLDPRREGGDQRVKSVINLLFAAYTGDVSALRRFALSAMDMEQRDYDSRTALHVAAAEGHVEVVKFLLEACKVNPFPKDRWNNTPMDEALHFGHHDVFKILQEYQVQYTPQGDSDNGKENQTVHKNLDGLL
Chain of Glucagon-like peptide 1 receptor (Homo sapiens) (P43220 whole entry, looked up): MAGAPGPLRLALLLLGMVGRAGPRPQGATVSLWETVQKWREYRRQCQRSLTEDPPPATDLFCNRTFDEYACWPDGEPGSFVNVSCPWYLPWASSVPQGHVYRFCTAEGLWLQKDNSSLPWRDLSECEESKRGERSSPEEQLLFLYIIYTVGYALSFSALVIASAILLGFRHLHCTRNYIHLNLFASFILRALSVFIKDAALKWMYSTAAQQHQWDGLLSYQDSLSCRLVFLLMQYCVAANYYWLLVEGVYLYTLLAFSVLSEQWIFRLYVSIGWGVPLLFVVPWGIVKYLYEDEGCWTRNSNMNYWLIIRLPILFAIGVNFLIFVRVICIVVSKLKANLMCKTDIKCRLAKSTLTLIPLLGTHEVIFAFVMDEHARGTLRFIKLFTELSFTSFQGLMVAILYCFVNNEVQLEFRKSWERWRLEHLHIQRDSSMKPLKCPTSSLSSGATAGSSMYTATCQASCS
Chain of Luciferin 4-monooxygenase (Photinus pyralis) (P08659 whole entry, looked up): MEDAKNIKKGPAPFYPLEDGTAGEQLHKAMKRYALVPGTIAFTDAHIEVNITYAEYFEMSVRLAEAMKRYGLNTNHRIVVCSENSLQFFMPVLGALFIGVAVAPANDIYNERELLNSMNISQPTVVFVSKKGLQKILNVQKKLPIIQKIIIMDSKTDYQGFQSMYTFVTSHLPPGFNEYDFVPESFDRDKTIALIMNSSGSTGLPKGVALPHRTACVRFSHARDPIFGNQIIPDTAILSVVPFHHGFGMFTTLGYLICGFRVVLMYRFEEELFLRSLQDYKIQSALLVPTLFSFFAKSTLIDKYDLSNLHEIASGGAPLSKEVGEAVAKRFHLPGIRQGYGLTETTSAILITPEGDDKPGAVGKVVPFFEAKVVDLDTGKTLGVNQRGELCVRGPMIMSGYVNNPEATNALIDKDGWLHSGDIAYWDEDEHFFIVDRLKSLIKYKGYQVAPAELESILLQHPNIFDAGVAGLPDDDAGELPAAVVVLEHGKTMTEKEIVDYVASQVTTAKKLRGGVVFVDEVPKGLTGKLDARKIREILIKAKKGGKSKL

With `CCOC(=O)C1=C[C@@]2(CC)CCCN3CCc4c(n1c1ccccc41)[C@H]32`, the Potency entry in test [1], in [2], in test [4] and in test [7] was “inactive” throughout. The compound was called inactive in [3]. In addition, in test [5], the viability (% of control) came to 87.1% [at 29.8 µM]. Also, the viability, percent of control in test [6] was 96.9% [at 29.8 µM].
Consider `O=C1CCc2cc(OCCCCc3nnnn3C3CCCCC3)ccc2N1`, for which the Potency result in test [1], in test [8] and in test [13] was “inactive” each time. Moreover, the result in [9], in test [10], in test [11] and in test [12] was inactive.
`O=C(Nc1nc2ccccc2n1CCN1CCOCC1)c1cccc([N+](=O)[O-])c1`: the result in test [9], in test [10], in [11], in [12] and in test [3] was inactive. Moreover, the Potency result in test [13], in [2] and in [7] was “inactive” throughout. Moreover, the Potency in [4] was 2660 nM (active). Also, in test [5], the viability (% of control) was found to be 77.2%. Also, the viability, percent of control in test [6] came out at 89.4%.
For the compound `CN(C(=O)c1ccc(F)cc1C(F)(F)F)C1CCN(c2nnc(-c3ccnn3C)c3ccccc23)CC1`, the Potency entry in test [2] and in [4] was “inactive” throughout. Also, the result in [3] was inactive. For the same compound, the viability (% of control) in test [5] was 70.8%. In [6], the viability, percent of control was determined as 65.3%.
On to `CO[C@@H]1[C@H](N(C)C(=O)c2ccccc2)C[C@H]2O[C@]1(C)n1c3ccccc3c3c4c(c5c6ccccc6n2c5c31)C(=O)NC4`, for which the Potency result in [2] and in test [4] was “inactive” throughout. Also, the compound was classed as inactive in [3]. In addition, in [5], the viability (% of control) is 7.74%. In addition, the viability, percent of control in test [6] amounted to 23%.
In the case of `Cc1[nH]c(=O)c(C#N)cc1-c1ccc2nccn2c1`, the Potency entry in [1], in test [8], in test [13], in [2], in test [4] and in [7] was “inactive” throughout. Moreover, the result in test [10], in test [11], in test [12] and in test [3] was inactive. Besides, the viability (% of control) in test [5] came out at 104%. In addition, the viability, percent of control in [6] was 78.9%.
`CCN(CC)CCCC(C)Nc1ccnc2cc(Cl)ccc12` (configuration not stated): the compound was classed as inactive in test [9], in [10], in [11] and in test [12]. Besides, the Potency entry in test [13] is “inactive”.
With `OC(CN1CCC(Cc2ccc(F)cc2)CC1)c1ccc(Cl)cc1` (configuration not stated), the Potency result in test [1], in [14], in test [13], in [2], in test [4] and in [7] was “inactive” each time. The outcome in test [9], in [10], in [11], in [12] and in [3] was inactive. Besides, the viability (% of control) in test [5] was 74%.
Turning to `C#Cc1cccc(Nc2ncnc3cc(OCCOC)c(OCCOC)cc23)c1`, the Potency result in test [1], in test [14] and in test [16] was “inactive” in each case. Also, the call in test [15] and in [3] was inactive. In addition, in [5], the viability (% of control) worked out at 58%. The viability, percent of control in test [6] turned out to be 74.6%.
As to `Nc1nc2ccc(OC(F)(F)F)cc2s1`, the Potency result in test [8], in test [14], in [13], in [2], in [4] and in test [7] was “inactive” throughout. Moreover, the call in [9], in test [10], in test [11], in [12] and in test [3] was inactive.
Take `Cn1cnc2c(F)c(Nc3ccc(Br)cc3Cl)c(C(=O)NOCCO)cc21`: the Potency result in test [1], in test [2], in [4] and in [16] was “inactive” each time. Also, the outcome in [3] was inactive. In addition, in test [5], the viability (% of control) was 79.9%. In addition, the viability, percent of control in test [6] was 76.1%.
For `CCOC(=O)C1=C[C@]2(CC)CCCN3CCc4c(n1c1ccccc41)[C@@H]32`, the Potency entry in [1], in test [14] and in test [13] was “inactive” in each case. For the same compound, the compound was classed as inactive in test [15], in [9], in [10], in [11] and in [12].

Values taken from PubChem BioAssay (NCATS).
